Over roughly 9,900 sequences, “r (bound/input frequency ratio)” has its median near 0.7; the highest 2% begin near 6.5. For the sample, the highest values were picked, then their nearest neighbours and some sequences at random.
B1: ENSMUSG00000022095.20|Fam160b2 (ssRNA)
RNA: GGGAGUUCUACAGUCCGACGAUCGCUUCGAUAUCCGCAUGCUAGGUGGGGGAAGAUUCCUGCCUGUGUACUUCUGCCCACGGGCAGUCUCCUGCCUGGCCAUGCUGCCACUCUGUCCUCCAUGCCGGGGACUUCAGCUGCAGGACACCUCACCUGUUGACCCCACGAGCUGAGGUUUCAAGGAGGUGCUGGCUCCUAAGGCAGUGGUAUUCUUGGAGCCUUUUAGAGGAGCUAGAGGAUGGCCAGUGAGCGCCUAGAUGCUGCCCUGCAUGUGUUGCGUGACUAUCUCUGCUAUAUUGUGACCCUCUUGCGGUCGCACUAGUGUGGAAUUCUCGGGUGUCAAGG
B2: ENSMUSG00000058297.107|Spock2|69:74 (ssRNA)
RNA: GGGAGUUCUACAGUCCGACGAUCGCUUCGAUAUCCGCAUGCUAUGAGGCAGGACCUGUACACACAGCAAGGCUUACUAUCCGUCUCCUGACAUCCGAAGAGCUCGUCGCAGCACACACUAAUGGCCCUUGGGCUGCACGUGGUUAAGCAUAGCUGUCUCUGUGGCCCAACACAAAGAGGUAAACUUACUUAAAACACAGGGGUUUUGUUGCUGUUUGUUUUUUGUUAGUUUGUUUGUUGAUAAUUGGAUUGAGGAGUUAAUCCUCUGUCACAAUGUCAAAAGCAUGGACAUCCCUGAUAGAUUCUCUUGCGGUCGCACUAGUGUGGAAUUCUCGGGUGUCAAGG
B3: ENSMUSG00000061578.1365|Ksr2|224:228 (ssRNA)
RNA: GGGAGUUCUACAGUCCGACGAUCGCUUCGAUAUCCGCAUGCUACAGGACAGCCCAGCUUCCCACUCCAGACAUGUUGUUCUUACAUCUCUGACCCAGUGAUCUUUCUAGGGGUCUGUCACAUGUCCCAACAGGUGGACAGCUCUCCAAGUCACCAACCUGAGGAAAAUAUCCCUCCUUGUAAAAAGGCUUUCUCUUUGUAAAUGAUUCUGUUGCCUUUUUCUAAACACAAAGUAUAUAUACCUAUAAAUGCUAUAUAUAUUAUAUAACACAAUAUACAUAAAGACUACUUCUUGUACAGCCCUCUCUUGCGGUCGCACUAGUGUGGAAUUCUCGGGUGUCAAGG
B4: ENSMUSG00000004113.365|Cacna1b (ssRNA)
RNA: GGGAGUUCUACAGUCCGACGAUCGCUUCGAUAUCCGCAUGCUAUAUACAAAGGCACAAUACCCUGAAACUUUAACAGAGUAUUUUAUUCCAGUAGGGUAAAAUUAAACGGGACUCUUGGACUGCGCAUGUGACUGCACCCACGUUGCAACAGAGAAGGAUGUGCAUUUUGAUACUGAUGUUCUGUCUCUGUUCCAGCCCCAGCCCCCUUUUCUCUUGAGUGUUGAAUGUAUACAUUCUGUGUGGAACUACAGCUGCCUCAGACAAUCCUGGGUUGGGAAUCAUCUUUAUCCCACAUCAACAUACUCUUGCGGUCGCACUAGUGUGGAAUUCUCGGGUGUCAAGG
B5: ENSMUSG00000058297.177|Spock2 (ssRNA)
RNA: GGGAGUUCUACAGUCCGACGAUCGCUUCGAUAUCCGCAUGCUAUGUCAUCAUAUAGCUGAGAUUUGGAGUAGCCUGCUAUGAGGGCUUGCAGUUGCACUCUCUGUUCCCUGGCGAGGGUCCCCCUUGUCCCAAGGAGCAGAGGACCAGCAAGCAGCCCGUGUCUGCUCACCUUCUCCCUGACCCUCUAGGAAAUGGUUCCCUCUUGCCCCGACCAAUAGAAGGGCGUGUCCCCGAGACCCUUGUGAGGAACCACGGGGAGCUGUGACUUCCUGUGCCCAGAAGGUCCUGGAGGAGAGGCCCCACUCUUGCGGUCGCACUAGUGUGGAAUUCUCGGGUGUCAAGG
B6: ENSMUSG00000058297.112|Spock2|39:44 (ssRNA)
RNA: GGGAGUUCUACAGUCCGACGAUCGCUUCGAUAUCCGCAUGCUAUACUAUCCGUCUCCUGACAUCCGAAGAGCUCGUCGCAGCACACACUAAUGGCCCUUGGGCUGCACGUGGUUAAGCAUAGCUGUCUCUGUGGCCCAACACAAAGAGGUAAACUUACUUAAAACACAGGGGUUUUGUUGCUGUUUGUUUUUUGUUAGUUUGUUUGUUGAUAAUUGGAUUGAGGAGUUAAUCCUCUGUCACAAUGUCAAAAGCAUGGACAUCCCUGAUAGAUUAUCUCUCAACCUAGUCCCGAGUAACCAGAGCUCUUGCGGUCGCACUAGUGUGGAAUUCUCGGGUGUCAAGG
B7: ENSMUSG00000022095.12|Fam160b2|69:73 (ssRNA)
RNA: GGGAGUUCUACAGUCCGACGAUCGCUUCGAUAUCCGCAUGCUAAACUUCUCUCCACCUCCAGAAGGGCAAGUCUGAGCCAGGAGCAUGACGGGUGGGGGAAGAUUCCUGCCACACAACUUCUGCCCACGGGCAGUCUCCUGCCUGGCCAUGCUGCCACUCUGUCCUCCAUGCCGGGGACUUCAGCUGCAGGACACCUCACCUGUUGACCCCACGAGCUGAGGUUUCAAGGAGGUGCUGGCUCCUAAGGCAGUGGUAUUCUUGGAGCCUUUUAGAGGAGCUAGAGGAUGGCCAGUGAGCGCCUACUCUUGCGGUCGCACUAGUGUGGAAUUCUCGGGUGUCAAGG
B8: ENSMUSG00000028439.123|Fam219a|54:58 (ssRNA)
RNA: GGGAGUUCUACAGUCCGACGAUCGCUUCGAUAUCCGCAUGCUACUGAGGGUUGGGAAGGUAAGAUGGGCCUUAGAGAGAAGCCAGGUUUGGGGAUGCAUACACCUGUUCUCACCGGUCUCUAACCAGUGCAUCUGUCUCUCUGCCUCAUCCCCACACCGCCCUGCCACCCCCAGUCUUCUGUCUAUUGGUUCCAGGCUGGAAGCAAGAGAUAAGGCUGGCCUCCUGUGCCCCAUUGCCAUUUCACCCUAGCUCAAAGUCCAGGAGCCAGGCUUCCAGAAAGGCUCUUCAAGAGCAAGCUUAAGCUCUUGCGGUCGCACUAGUGUGGAAUUCUCGGGUGUCAAGG
B9: ENSMUSG00000042529.392|Kcnj12 (ssRNA)
RNA: GGGAGUUCUACAGUCCGACGAUCGCUUCGAUAUCCGCAUGCUAGAUCAGUCCGACUUGAGUCCCUGCCCUGCCCUGGUUAUGCAGGCUGUACGACGCAGUGUGCAUCAGUCUGAGGAGUCUGGUGGUAAGUAAGCCUCUGCAGCAGACCCUGUCGGAGGCCAUGGGGGCGUGUGUGUGUGUGUGUGUGUGUGUGUGUGUGUGUGUGUGUGUGUGUGUGUGUGAACAUGUGUGAGGGUGUGGAGGUCCCAGGGUGUGUGUAUGUGAAUGUCAGUGGCUUGGGUGCUGUGUGGAGAGAGAGAGAGCUCUUGCGGUCGCACUAGUGUGGAAUUCUCGGGUGUCAAGG
B10: ENSMUSG00000042529.393|Kcnj12 (ssRNA)
RNA: GGGAGUUCUACAGUCCGACGAUCGCUUCGAUAUCCGCAUGCUAUCCGACUUGAGUCCCUGCCCUGCCCUGGUUAUGCAGGCUGUACGACGCAGUGUGCAUCAGUCUGAGGAGUCUGGUGGUAAGUAAGCCUCUGCAGCAGACCCUGUCGGAGGCCAUGGGGGCGUGUGUGUGUGUGUGUGUGUGUGUGUGUGUGUGUGUGUGUGUGUGUGUGUGUGAACAUGUGUGAGGGUGUGGAGGUCCCAGGGUGUGUGUAUGUGAAUGUCAGUGGCUUGGGUGCUGUGUGGAGAGAGAGAGAGAGAGAGCUCUUGCGGUCGCACUAGUGUGGAAUUCUCGGGUGUCAAGG
B11: ENSMUSG00000042529.398|Kcnj12 (ssRNA)
RNA: GGGAGUUCUACAGUCCGACGAUCGCUUCGAUAUCCGCAUGCUAAUGCAGGCUGUACGACGCAGUGUGCAUCAGUCUGAGGAGUCUGGUGGUAAGUAAGCCUCUGCAGCAGACCCUGUCGGAGGCCAUGGGGGCGUGUGUGUGUGUGUGUGUGUGUGUGUGUGUGUGUGUGUGUGUGUGUGUGUGUGAACAUGUGUGAGGGUGUGGAGGUCCCAGGGUGUGUGUAUGUGAAUGUCAGUGGCUUGGGUGCUGUGUGGAGAGAGAGAGAGAGAGAGAGAGAGAGAGAGAGAGAGAGAGAGAGAGAGCUCUUGCGGUCGCACUAGUGUGGAAUUCUCGGGUGUCAAGG
B12: ENSMUSG00000058297.302|Spock2|29:34 (ssRNA)
RNA: GGGAGUUCUACAGUCCGACGAUCGCUUCGAUAUCCGCAUGCUAAUGCCCAGGAAGAGUGAGGGCAGCCCCCACACACGUGGAAGAGGCUGGGCAGCUAGCUACUGGGGACCUUGUGCUGAGGCUUCCAGGACAAAGCCCCAGUCUGGCUCUCCCCCAGCCUCUCAGGGGCACUGGCUGGUCACAUCCACUGAGUAUUGAUCGGUUGGACUUUAGGGAAGAGCCUCCUCCUUCCCAUUCCUUUCUGCCACCCUGGAAUGGCCACCUUAAUCGUCAUCUCCUCGGGGGGAAUACGGAAAUGUCACCUCUUGCGGUCGCACUAGUGUGGAAUUCUCGGGUGUCAAGG
B13: ENSMUSG00000042529.387|Kcnj12 (ssRNA)
RNA: GGGAGUUCUACAGUCCGACGAUCGCUUCGAUAUCCGCAUGCUACUGGUCAGGCUGGAUGCUGGCCACAGACAUGAUCAGUCCGACUUGAGUCCCUGCCCUGCCCUGGUUAUGCAGGCUGUACGACGCAGUGUGCAUCAGUCUGAGGAGUCUGGUGGUAAGUAAGCCUCUGCAGCAGACCCUGUCGGAGGCCAUGGGGGCGUGUGUGUGUGUGUGUGUGUGUGUGUGUGUGUGUGUGUGUGUGUGUGUGUGUGAACAUGUGUGAGGGUGUGGAGGUCCCAGGGUGUGUGUAUGUGAAUGUCAGUCUCUUGCGGUCGCACUAGUGUGGAAUUCUCGGGUGUCAAGG
B14: ENSMUSG00000042529.388|Kcnj12 (ssRNA)
RNA: GGGAGUUCUACAGUCCGACGAUCGCUUCGAUAUCCGCAUGCUAAGGCUGGAUGCUGGCCACAGACAUGAUCAGUCCGACUUGAGUCCCUGCCCUGCCCUGGUUAUGCAGGCUGUACGACGCAGUGUGCAUCAGUCUGAGGAGUCUGGUGGUAAGUAAGCCUCUGCAGCAGACCCUGUCGGAGGCCAUGGGGGCGUGUGUGUGUGUGUGUGUGUGUGUGUGUGUGUGUGUGUGUGUGUGUGUGUGUGAACAUGUGUGAGGGUGUGGAGGUCCCAGGGUGUGUGUAUGUGAAUGUCAGUGGCUUGCUCUUGCGGUCGCACUAGUGUGGAAUUCUCGGGUGUCAAGG
B15: ENSMUSG00000042529.386|Kcnj12 (ssRNA)
RNA: GGGAGUUCUACAGUCCGACGAUCGCUUCGAUAUCCGCAUGCUACCUGAACUGGUCAGGCUGGAUGCUGGCCACAGACAUGAUCAGUCCGACUUGAGUCCCUGCCCUGCCCUGGUUAUGCAGGCUGUACGACGCAGUGUGCAUCAGUCUGAGGAGUCUGGUGGUAAGUAAGCCUCUGCAGCAGACCCUGUCGGAGGCCAUGGGGGCGUGUGUGUGUGUGUGUGUGUGUGUGUGUGUGUGUGUGUGUGUGUGUGUGUGUGAACAUGUGUGAGGGUGUGGAGGUCCCAGGGUGUGUGUAUGUGAAUCUCUUGCGGUCGCACUAGUGUGGAAUUCUCGGGUGUCAAGG
B16: ENSMUSG00000042529.397|Kcnj12 (ssRNA)
RNA: GGGAGUUCUACAGUCCGACGAUCGCUUCGAUAUCCGCAUGCUACUGGUUAUGCAGGCUGUACGACGCAGUGUGCAUCAGUCUGAGGAGUCUGGUGGUAAGUAAGCCUCUGCAGCAGACCCUGUCGGAGGCCAUGGGGGCGUGUGUGUGUGUGUGUGUGUGUGUGUGUGUGUGUGUGUGUGUGUGUGUGUGUGAACAUGUGUGAGGGUGUGGAGGUCCCAGGGUGUGUGUAUGUGAAUGUCAGUGGCUUGGGUGCUGUGUGGAGAGAGAGAGAGAGAGAGAGAGAGAGAGAGAGAGAGAGAGAGCUCUUGCGGUCGCACUAGUGUGGAAUUCUCGGGUGUCAAGG

Biological target: TDP-43 (Homo sapiens, UniProt Q13148 1-414)
Sequence (Q13148 whole entry): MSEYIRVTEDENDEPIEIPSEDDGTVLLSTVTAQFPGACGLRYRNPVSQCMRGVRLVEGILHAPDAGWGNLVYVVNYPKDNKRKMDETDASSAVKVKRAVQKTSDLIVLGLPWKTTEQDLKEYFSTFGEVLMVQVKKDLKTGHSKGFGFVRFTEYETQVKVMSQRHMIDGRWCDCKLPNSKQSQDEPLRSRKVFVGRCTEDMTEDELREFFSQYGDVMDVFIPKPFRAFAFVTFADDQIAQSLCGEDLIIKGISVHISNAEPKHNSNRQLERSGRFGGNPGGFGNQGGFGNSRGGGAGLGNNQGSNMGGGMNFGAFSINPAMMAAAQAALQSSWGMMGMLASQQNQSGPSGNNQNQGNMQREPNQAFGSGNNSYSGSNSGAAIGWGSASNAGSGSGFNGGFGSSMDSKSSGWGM
Experiment: RNA Bind-n-Seq with designed 260-mer pool; 25 mM Tris-HCl, 150 mM KCl, 3 mM MgCl2, BSA (printed 500 mg/mL), 20 units/mL SUPERase IN; pH not stated; 500 nM RNA pool, 1 h, 4 C; TDP-43 5, 50, 500 nM; high values mean tight binding
Conditions: protein: recombinant; tags: SBP (GST cleaved off with PreScission; pGEX-GST-SBP)
Outline: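 In 25 mM Tris-HCl, 150 mM KCl, 3 mM MgCl2, BSA and SUPERase IN, 500 nM of an in vitro-transcribed 260-nt 3′ UTR oligo pool was incubated for 1 h at 4 °C with SBP-tagged TDP-43 (5, 50 or 500 nM) captured on streptavidin beads. RNA remaining after washes was biotin-eluted, reverse transcribed, PCR-amplified and sequenced. Binding, R, is the bound-sample abundance of each oligo, normalized to mapped reads, divided by its abundance in input. Each duplicate used a separate, independent protein batch.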

| Binder | binding signal |
| --- | --- |
| B1 | 0.487 R (bound/input frequency ratio) |
| B2 | 1.04 R (bound/input frequency ratio) |
| B3 | 0.125 R (bound/input frequency ratio) |
| B4 | 0.216 R (bound/input frequency ratio) |
| B5 | 0.086 R (bound/input frequency ratio) |
| B6 | 1.33 R (bound/input frequency ratio) |
| B7 | 0.253 R (bound/input frequency ratio) |
| B8 | 0.5 R (bound/input frequency ratio) |
| B9 | 7.12 R (bound/input frequency ratio) |
| B10 | 5.42 R (bound/input frequency ratio) |
| B11 | 5.26 R (bound/input frequency ratio) |
| B12 | 0.746 R (bound/input frequency ratio) |
| B13 | 12.1 R (bound/input frequency ratio) |
| B14 | 9.68 R (bound/input frequency ratio) |
| B15 | 6.36 R (bound/input frequency ratio) |
| B16 | 5.15 R (bound/input frequency ratio) |

Reference: PMC12864922, “TDP-43 directly inhibits mRNA accumulation in neurites through modulation of mRNA stability”
